These results are taken from PubChem BioAssay AID651551 (Sanford-Burnham Center for Chemical Genomics, 2012).

The target in the assay is PEG-3 (UniProt Q6IN02). The assay is described as follows: GAPDH versus PEG-3 reporter suppression – cell-based, luminescence, counter-screen for PEG-3 promoter inhibitor project, SAR follow-up (AID 651551). The settings on record: HeLa PEG-Prom / GAPDH luciferase reporter, 6 or 24 h, run 1, 6 h; at 99 µM (top of the series). For orientation: A counterscreen serves to expose hits that act by an unwanted route or on another target.

Take `COc1ccc(-n2nc(C(=O)NCC(=O)Nc3cccc(OC)c3)c3ccccc3c2=O)cc1`: the inhibition % (higher = more inhibition) is -7.42%.

For `Cc1cc(NC(=O)c2ccccc2C)n(-c2nc3ccccc3[nH]2)n1`, the inhibition % (higher = more inhibition) came to 32.8%.

Regarding `CCCn1nc(C(=O)Nc2nc3ccccc3s2)c2ccccc2c1=O`, the inhibition % (higher = more inhibition) is 38.9%.

In the case of `O=C(Nc1nc(-c2ccccc2)cs1)c1nn(-c2ccccc2)c(=O)c2ccccc12`, the inhibition % (higher = more inhibition) is -1.45%.

Take `Cc1ccc(Cl)cc1Nc1nc(-c2sc(NC(=O)c3ccco3)nc2C)cs1`: the inhibition % (higher = more inhibition) was 57.5%.

As to `Cc1cc(NC(=O)c2ccccc2C(F)(F)F)n(-c2nc3ccccc3[nH]2)n1`, the inhibition % (higher = more inhibition) was 92.7%.
